This is an account of results in PubChem BioAssay (NCI).

Test systems include DU-145 prostate; K-562 leukemia; MALME-3M melanoma; MDA-MB-231 breast; RXF 393 renal; SF-268 CNS; SF-295 CNS; SF-539 CNS; UACC-257 melanoma; M14 melanoma.
Holding throughout (experiment): NCI-60 one-dose screen, 48 h (100 = growth as untreated, 0 = no growth, -100 = all killed)
Common to all, as to conditions: 10 µM unless noted

About 83,000 compounds went through this panel and 20% of them were active in at least one assay; those are over-represented in the sample as a whole.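 How to read the values: 0–100, growth inhibition (40 = 60% inhibited); 0, no net growth; -100 to 0, cell death (-40 = 40% of starting cells died; -100 = all dead).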 Unmarked numbers belong to inactive results. The source made the active and inactive calls. The calls were made as follows: active = growth percent below 10; inactive = the rest.

In the case of `CC1CC2Oc3ccc(Cl)cc3C(=O)N2O1` (stereo not given), the growth is 102% in the assay on DU-145 prostate; 107% in the assay with K-562 leukemia; 118% in the assay on MALME-3M melanoma; 102% in the assay with MDA-MB-231 breast; 119% in the assay on RXF 393 renal; 103% with SF-268 CNS. Also, the growth was 104% in the assay with SF-295 CNS, 102% with SF-539 CNS, 118% with UACC-257 melanoma and 107% in the assay on M14 melanoma.

Consider `COc1cc(/C=N/Nc2ncc(-c3cc4cc5c(cc4o3)OCO5)s2)cc(OC)c1OC`, for which the growth was 48% in the assay on DU-145 prostate; 30.1% in the assay on K-562 leukemia; 93.8% in the assay on MALME-3M melanoma; 46.5% in the assay on MDA-MB-231 breast; 66.3% in the assay with RXF 393 renal; 74.9% with SF-268 CNS. In addition, the growth was 67.1% in the assay on SF-295 CNS, 81.7% with SF-539 CNS, 42.2% with UACC-257 melanoma and 26.3% in the assay on M14 melanoma.

For the compound `COc1nc2c(c(=O)n1C)CN(c1ccccc1)C(=O)CN2C`, the growth was 66.3% [100 µM] in the assay on DU-145 prostate; 55.2% [100 µM] in the assay with K-562 leukemia; 74.3% [100 µM] in the assay on MALME-3M melanoma; 47.5% [100 µM] with MDA-MB-231 breast; 60.4% [100 µM] in the assay with RXF 393 renal; 63.4% [100 µM] with SF-268 CNS. Besides, the growth in the assay with SF-295 CNS is 50.7% [100 µM]; in the assay on SF-539 CNS it was 60.8% [100 µM]; with UACC-257 melanoma, 73.6% [100 µM]; in the assay with M14 melanoma it was 68% [100 µM].

Take `COc1cc(/C=C/C(=O)c2c(C)nc3ccccc3c2/C=C/c2ccc(C)cc2)cc(OC)c1OC`: the growth in the assay on DU-145 prostate was 14.7%; in the assay with K-562 leukemia, 12%; in the assay with MALME-3M melanoma it was 39.5%; in the assay on MDA-MB-231 breast it was 16.6%; in the assay with RXF 393 renal, 3.96% (active); in the assay on SF-268 CNS, 44.7%. Besides, the growth in the assay on SF-295 CNS is 38.8%; in the assay on SF-539 CNS, 19.5%; in the assay on UACC-257 melanoma, 43.8%; in the assay with M14 melanoma, 23.9%.

For the compound `Cn1c(-c2c(N)n(Cc3cccnc3)c3nc(C#N)c(C#N)nc23)nc2ccccc21`, the growth in the assay with DU-145 prostate was 95.7%; in the assay with K-562 leukemia it was 51.1%; in the assay on MALME-3M melanoma, 53.5%; with MDA-MB-231 breast it was 89.2%; in the assay with RXF 393 renal, 65.9%; with SF-268 CNS, 98.8%. Also, the growth was 110% in the assay with SF-295 CNS, 64.7% with SF-539 CNS, 102% in the assay on UACC-257 melanoma and 91.1% in the assay on M14 melanoma.

As to `CSc1n(Cc2ccc3ccccc3c2)c(C)c[n+]1Cc1ccc2ccccc2c1`, the growth in the assay on DU-145 prostate was -12.8% (active); in the assay with K-562 leukemia, 8.26% (active); with MALME-3M melanoma, -25.1% (active); with MDA-MB-231 breast, -30.8% (active); with RXF 393 renal, -26.1% (active); in the assay on SF-268 CNS it was -11.7% (active). The growth was -23.3% (active) with SF-295 CNS, 8.44% (active) in the assay with SF-539 CNS, -41.5% (active) in the assay with UACC-257 melanoma and -14.3% (active) in the assay with M14 melanoma.

For the compound `CC(C)(C)C(CCc1ccc(Cl)cc1)N1CCN(C2CCCCC2)CC1` (stereo not given), the growth was 25.3% in the assay on DU-145 prostate; 9.18% (active) in the assay on K-562 leukemia; 83.4% in the assay on MALME-3M melanoma; 12.3% in the assay with MDA-MB-231 breast; 83.2% in the assay with RXF 393 renal; 43.8% in the assay on SF-268 CNS. In addition, the growth was 72.6% in the assay with SF-295 CNS, 81.2% in the assay on SF-539 CNS, 51.4% with UACC-257 melanoma and 31.9% in the assay with M14 melanoma.

For the compound `CNc1ccc(NC)c2c1C(=O)c1ccccc1C2=O`, the growth in the assay with DU-145 prostate is 92.6%; in the assay on K-562 leukemia it was 96%; with MALME-3M melanoma, 120%; in the assay on MDA-MB-231 breast it was 77.2%; in the assay on RXF 393 renal it was 75%; in the assay on SF-268 CNS it was 76.4%. In addition, the growth with SF-295 CNS was 65.9%; in the assay with SF-539 CNS, 56%; with UACC-257 melanoma it was 85.2%; in the assay with M14 melanoma it was 113%.

`NC(=N\N=C/c1ccccc1[N+](=O)[O-])/C(N)=N\N=C/c1ccccc1[N+](=O)[O-]`: the growth in the assay with DU-145 prostate was 107%; with K-562 leukemia, 101%; with MALME-3M melanoma, 146%; with MDA-MB-231 breast, 107%; with RXF 393 renal it was 103%; in the assay on SF-268 CNS it was 99.7%. Moreover, the growth in the assay on SF-295 CNS was 105%; in the assay with SF-539 CNS, 97.2%; in the assay with UACC-257 melanoma it was 113%; in the assay with M14 melanoma, 111%.

As to `Cc1cccc(Cc2cnc(NC(=O)/C=C/c3ccco3)s2)c1`, the growth is 15.9% in the assay on DU-145 prostate; 8.09% (active) in the assay on K-562 leukemia; 54.8% with MALME-3M melanoma; 56.5% in the assay on MDA-MB-231 breast; -0.566% (active) with RXF 393 renal; 49.4% in the assay on SF-268 CNS. The growth in the assay with SF-295 CNS was 6.75% (active); in the assay on SF-539 CNS, -19.9% (active); with UACC-257 melanoma, 41.3%; with M14 melanoma, 10.3%.

As to `COc1ccc(-c2c(N)n[nH]c2-c2ccc(Cl)cc2O)cc1OC`, the growth in the assay on DU-145 prostate was 101%; with K-562 leukemia, 75.5%; with MALME-3M melanoma, 105%; in the assay on MDA-MB-231 breast, 106%; in the assay with RXF 393 renal, 98.2%; in the assay with SF-268 CNS it was 102%. Moreover, the growth is 99.2% with SF-295 CNS, 100% in the assay on SF-539 CNS, 93% with UACC-257 melanoma and 93.2% with M14 melanoma.

As to `COc1ccc(OC)c2c1[nH]c(=O)c1c3ncccc3cn21`, the growth with DU-145 prostate was 26.3%; in the assay with K-562 leukemia it was 32%; in the assay with MALME-3M melanoma it was 60.2%; in the assay with MDA-MB-231 breast, 41.4%; in the assay with RXF 393 renal, 12.7%; in the assay with SF-268 CNS, 34.2%. In addition, the growth in the assay on SF-295 CNS is -3.56% (active); in the assay with SF-539 CNS it was 37.2%; with UACC-257 melanoma, 37.4%; in the assay on M14 melanoma, 39.7%.

For the compound `COc1ccc(-c2nc(SCCC(C)C)nc(N/N=C\c3ccccc3O)c2C#N)cc1`, the growth with DU-145 prostate was 95.7%; with K-562 leukemia, 91.6%; in the assay with MALME-3M melanoma, 89.6%; with MDA-MB-231 breast it was 85.1%; in the assay on RXF 393 renal, 76.1%; with SF-268 CNS, 78%. The growth in the assay on SF-295 CNS was 94.2%; in the assay on SF-539 CNS it was 90.9%; in the assay with UACC-257 melanoma it was 89.8%; in the assay with M14 melanoma, 98.3%.

Turning to `O=C1C=C[C@]2(C[C@@H](c3cccc(C(F)(F)F)c3)O[C@@H](c3cccc(C(F)(F)F)c3)O2)O1`, the growth in the assay on DU-145 prostate was 28.7%; in the assay on K-562 leukemia it was -4.01% (active); in the assay with MALME-3M melanoma, 36.4%; in the assay on MDA-MB-231 breast, -57.2% (active); with RXF 393 renal, -0.258% (active); in the assay on SF-268 CNS, -27.1% (active). Moreover, the growth with SF-295 CNS is 46.1%; in the assay on SF-539 CNS it was -69.6% (active); in the assay on UACC-257 melanoma, 59.6%; with M14 melanoma, 44.8%.
